Results published in ChEMBL document CHEMBL1157539, “Thousands of chemical starting points for antimalarial lead identification” (Nature, 2010).

How the values were obtained:
Type in all cases: functional
Plasmodium falciparum [1] = assay: GSK_TCMDC: Inhibition of Plasmodium falciparum 3D7 in whole red blood cells, using parasite LDH activity as an index of growth. Test compounds present at 2uM
Plasmodium falciparum [2] = assay: GSK_TCMDC: Inhibition of Plasmodium falciparum Dd2 in whole red blood cells, using parasite LDH activity as an index of growth. Test compounds present at 2uM
HepG2 = assay: GSK_TCMDC: Percent inhibition of human HepG2 cell line. Test compounds present at 10uM.

SMILES	Inhibition (Plasmodium falciparum [1])	Inhibition (Plasmodium falciparum [2])	Inhibition (HepG2)
COc1cc(NC(=O)c2ccc(-c3ccccc3)cc2)ccc1OCCCN1CCC(c2ccccc2)CC1.Cl	100%	30%	46%
CCC(=O)Nc1ccc(C(O)CN2CCC3(C=Cc4ccccc4O3)CC2)cc1 (centres undefined)	93%	47%	48%
CN(CCNCc1ccc(-c2cccc(-c3nc4ccccc4[nH]3)c2)cc1)S(C)(=O)=O.O=C(O)C(F)(F)F	100%	29%	9%
O=C(NCCOc1ccccc1)[C@H](Cc1ccccc1)Nc1ccnc(NCC2CCCCC2)n1.O=C(O)C(F)(F)F	96%	73%	80%
CC(C)C1=CC(=NOS(=O)(=O)c2ccccc2)C=C(C(C)C)C1=O	92%	74%	23%
COc1ccc(CN2CCC(CNCCc3ccccc3Cl)CC2)cc1.O=C(O)C(F)(F)F	87%	17%	36%
Nc1nc(O)c2cc(CN(C=O)c3ccc(C(=O)N[C@@H](CCC(=O)O)C(=O)O)cc3)ccc2n1	93%	94%	0%
Fc1ccc(Nc2ccnc3cc(-c4ccc(CN5CCOCC5)o4)ccc23)c(Cl)c1	100%	100%	42%
CCCCOc1ccc(CNCCCCCCNCc2ccc(OCCCC)c3ccccc23)c2ccccc12.CS(=O)(=O)O	81%	49%	100%
NC1CCN(Cc2cccc(-c3cccc(-c4nc5ccccc5[nH]4)c3)c2)C1.O=C(O)C(F)(F)F (centres undefined)	100%	0%	14%
O=C(/C=C/c1ccc(Cl)c(Cl)c1)NCCCCCN1CCC(NC(=S)Nc2ccc(Cl)cc2Cl)CC1	99%	47%	53%
NS(=O)(=O)c1ccc(Nc2nccc(-c3c(-c4cccc(NC(=O)c5c(F)cccc5F)c4)nn4ccccc34)n2)cc1	93%	89%	83%
Brc1ccc(Nc2ccnc3cc(-c4nccs4)ccc23)cc1Oc1ccnc2cc(-c3nccs3)ccc12	91%	83%	15%
CC(C)CNCc1cccc(-c2cccc(CN(CCCN3CCN(C)CC3)C(=O)NC3CCCCC3)c2)c1.O=C(O)C(F)(F)F	100%	84%	16%
O=C(Nc1cccc(C(F)(F)F)c1)c1cc([N+](=O)[O-])cc2cn[nH]c12	100%	69%	60%
C[C@@H]([C@@H](CCCCc1ccccc1)C(=O)N[C@H](C(=O)Nc1cccnc1)C(C)(C)C)N(O)C=O	98%	98%	0%
Cc1cc(-c2ccc(CNCCc3cccs3)cc2)ccc1S(=O)(=O)NCc1ccccc1.O=C(O)C(F)(F)F	94%	0%	28%
Cc1ccc(C)c2sc(N(CCCn3ccnc3)C(=O)c3ccco3)nc12.Cl	96%	63%	28%
c1ccc(CCNc2nc(NCC(c3ccccc3)c3ccccc3)c3nc[nH]c3n2)cc1	100%	95%	9%
COc1ccc2nccc([C@@H](O)CN3CCC(NCc4cc5cccc6c5n(c4=O)CCC6)CC3)c2c1.O=C(O)C(=O)O	98%	97%	33%
COc1ccc2nccc([C@@H](O)CN3CCC(NCc4ccc5cccc(O)c5n4)CC3)c2n1.CS(=O)(=O)O	94%	13%	8%
CC(=O)Nc1cccc(C(=O)Nc2cccc(-c3ccc(-c4nc5cc(C(F)(F)F)ccc5[nH]4)s3)c2)c1	98%	46%	80%
COc1ccccc1-c1ccc2nnc(SCC(=O)Nc3ccc4c(c3)OCCO4)n2n1	99%	5%	9%
